# Assay results reported in PubChem BioAssay AID1117264 (The Scripps Research Institute Molecular Screening Center, 2014).
# The whole screen tested about 89,000 compounds, of which about 440 (0.49%) were called active.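 The calls were made as follows: active = inhibition above the mean inhibition across all screened compounds plus 3 SD (cut at about 11% in these data); inactive = the rest.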 For the sample, actives were picked, then their nearest neighbours and some compounds at random.
# Biological target: RNA-editing ligase 1, mitochondrial (Trypanosoma brucei brucei) (UniProt P86926)
# Sequence (P86926 whole entry, looked up): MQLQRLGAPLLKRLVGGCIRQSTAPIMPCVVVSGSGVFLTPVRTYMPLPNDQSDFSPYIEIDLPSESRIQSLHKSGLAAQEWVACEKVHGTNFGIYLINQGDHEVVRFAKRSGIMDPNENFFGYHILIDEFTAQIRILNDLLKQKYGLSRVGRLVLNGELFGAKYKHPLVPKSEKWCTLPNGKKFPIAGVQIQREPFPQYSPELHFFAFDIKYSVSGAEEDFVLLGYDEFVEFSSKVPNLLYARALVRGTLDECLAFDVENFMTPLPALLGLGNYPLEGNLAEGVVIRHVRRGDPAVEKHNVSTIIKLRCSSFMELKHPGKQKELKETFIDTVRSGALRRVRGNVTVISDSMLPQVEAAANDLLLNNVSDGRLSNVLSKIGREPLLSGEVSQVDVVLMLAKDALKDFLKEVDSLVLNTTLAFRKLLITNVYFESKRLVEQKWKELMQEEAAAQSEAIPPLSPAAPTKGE
# Test: T. brucei editing ligase REL1 blockade – biochemical, FRET fluorescence, primary screen (AID 1117264);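 also: 0% = plate median of test wells and 100% = NSC42067 control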
# Details: TbREL1 RNA ligation, at 9.66 µM, hits give high values
row,Structure (SMILES),inhibition
1,COc1ccc(-n2nnnc2C(c2cccc3ccccc23)N2CCC(n3c(=O)[nH]c4ccccc43)CC2)cc1 (stereo not given),-2.29% (inactive)
2,COc1ccc(-c2nn(CCC#N)cc2C(=O)O)cc1,-2.19% (inactive)
3,CN1CCN(C(=S)SCC(=O)Nc2ccc(Cl)cc2C(=O)c2ccccc2)CC1,2.78% (inactive)
4,COc1cccc(-c2nc3ccc(N4CCN(C)CC4)cc3[nH]2)c1,5.54% (inactive)
5,COC(=O)C1=C(c2ccc(F)cc2OCc2ccccc2)C[C@@H]2CC[C@H]1N2C(=O)NCc1ccc(C(C)(C)C)cc1,-1.57% (inactive)
6,CCC(=NCCc1ccccc1)c1c(O)n(C2CCCCC2)c(=O)[nH]c1=O,-0.24% (inactive)
7,COC(=O)C1=C(c2ccccc2OCc2ccccc2)C[C@@H]2CC[C@H]1N2C(=O)NCc1ccc(OC)cc1,-0.93% (inactive)
8,CC1CCCCN1Cc1cccnc1 (stereo not given),13.3% (active)
9,Cc1cccc(NC(=O)N2CC3CC(C2)c2cccc(=O)n2C3)c1 (stereo not given),3.86% (inactive)
10,CCOP(=O)(OCC)C(NC(=O)NC)C(N)=O (stereo not given),2.84% (inactive)
11,COc1cc(C(=O)N2Cc3ccc(Br)cc3-n3nncc3C2)cc(OC)c1OC,2.36% (inactive)
12,CSc1ccc(C(=O)C2CCCN(Cc3ccn[nH]3)C2)cc1 (stereo not given),0.96% (inactive)
13,O=c1[nH]c2ccccc2n1C1CCN(C(c2ccccc2)c2nnnn2Cc2ccccc2)CC1 (stereo not given),23.1% (active)
14,CN1CCN(c2cc(N3CCNCC3)ccc2[N+](=O)[O-])CC1,13.9% (active)
15,CCOC(=O)CNC(=O)N1Cc2cc(N3CCCCC3)ccc2-n2nncc2C1,2.4% (inactive)
